Key:
Type in all cases: functional
Plasmodium falciparum [1] = experiment: GSK_TCMDC: Inhibition of Plasmodium falciparum 3D7 in whole red blood cells, using parasite LDH activity as an index of growth. Test compounds present at 2uM
Plasmodium falciparum [2] = experiment: GSK_TCMDC: Inhibition of Plasmodium falciparum Dd2 in whole red blood cells, using parasite LDH activity as an index of growth. Test compounds present at 2uM
HepG2 = experiment: GSK_TCMDC: Percent inhibition of human HepG2 cell line. Test compounds present at 10uM.

| SMILES | Inhibition (Plasmodium falciparum [1]) [%] | Inhibition (Plasmodium falciparum [2]) [%] | Inhibition (HepG2) [%] |
| --- | --- | --- | --- |
| Cc1cc(NC2CCCC2)nc(Nc2ccccc2)n1 | 100 | 75 | 26 |
| CC(O)c1cccc(-c2ccc(Nc3ccnc4cc(-c5nccs5)ccc34)cc2)c1.Cl (stereo not given) | 91 | 69 | 31 |
| CCOc1cc(C)ccc1C1CCN(CCCCNC(=O)c2nc(-c3ccc(C(F)(F)F)cc3)[nH]c2C)CC1.Cl | 100 | 98 | 30 |
| CCN1CCN(C(=O)NC(C(=O)N2CCCC(COc3ccc(Cc4ccccc4)cc3)C2)c2cccs2)C(=O)C1=O (stereo not given) | 95 | 87 | 12 |
| CC(=O)Nc1ccc(C(=O)Nc2ccc(-c3csc(-c4nc5ccccc5[nH]4)c3)cc2)cn1 | 93 | 0 | 11 |
| Oc1ccc(Nc2nc(NCc3ccccc3)c3ccccc3n2)cc1 | 100 | 100 | 33 |
| COc1cccc(-c2cc(-c3ccc(NC(=O)c4ccccc4)cc3)c3c(N)ncnc3n2)c1 | 99 | 98 | 0 |
| O=C(NCc1ccccc1)Nc1ccc(-c2cccc(-c3nc4cc(C(F)(F)F)ccc4[nH]3)c2)cc1 | 97 | 23 | 56 |
| Cc1cc(C)c(NC(=O)N2CCCN(CCCCCNC(=O)/C=C/c3ccc(Cl)c(Cl)c3)CC2)c(C)c1 | 91 | 0 | 12 |
| O=C(Nc1cccc(-c2ccc(CN3CCC(O)CC3)cc2)c1)c1cccc(Cl)c1.O=C(O)C(F)(F)F | 96 | 2 | 11 |
| Fc1cc(Cl)ccc1Nc1ccnc2cc(-c3ccc(CN4CCOCC4)o3)ccc12 | 99 | 98 | 33 |
| CN(C)CCCOc1ccc(CN2CC[C@H](NC(=O)c3ccc(Cl)c(Cl)c3)C2)cc1Cl.O=C(O)C(F)(F)F | 100 | 35 | 65 |
| COc1cc2c(cc1OC)C(C(=O)Nc1ccc(C(F)(F)F)cc1)C(c1cccs1)N(C)C2=O (stereo not given) | 99 | 86 | 31 |
| Cc1cccc2nc(-c3cccc(-c4ccc(NC(=O)c5cccnc5)cc4)c3)[nH]c12 | 100 | 45 | 64 |
| Cc1ccc(F)c(NC(=O)c2c(-c3c(F)cccc3Cl)noc2C)c1 | 90 | 18 | 13 |
| Br.CCCCc1ccc(CCNCCCCCCNCCc2ccc(O)c(O)c2)cc1 | 100 | 0 | 45 |
| CCc1ccc(CN2CCCCC(NC(=O)c3cc(-c4ccccc4F)cs3)C2)cc1.O=C(O)C(F)(F)F (stereo not given) | 87 | 12 | 25 |
| CC(CCc1ccccc1)NCC(O)c1ccc2c(c1)S(=O)(=O)c1ccccc1N2 (stereo not given) | 95 | 4 | 17 |
| c1ccc(OCCCCN2CCCCC2)cc1 | 95 | 1 | 2 |
| Cc1cc(C(=O)CN2C(=O)NC(C)(c3ccc4ccccc4c3)C2=O)c(C)n1Cc1ccco1 (stereo not given) | 97 | 71 | 12 |

| SMILES | Inhibition (Plasmodium falciparum [1]) [%] | Inhibition (Plasmodium falciparum [2]) [%] | Inhibition (HepG2) [%] |
| --- | --- | --- | --- |
| COc1c(C2CCN(CCCCNC(=O)c3ccc(-c4ccc(Cl)cc4)c(O)c3)CC2)ccc2c1CCCC2 | 100 | 99 | 91 |
| CC(CNC(=O)[C@H]1CNCCN1C(=O)CCCc1ccccc1)c1ccccc1.O=C(O)C(F)(F)F (stereo not given in full) | 94 | 1 | 12 |
| Cl.c1ccc(Oc2ccc(Nc3ccnc(Nc4ccc(OCCN5CCCCC5)cc4)n3)cc2)cc1 | 97 | 66 | 23 |
| Cl.O=S(=O)(Nc1ccc2nccc(N3CCNCC3)c2c1)c1ccc2oc3ccccc3c2c1 | 100 | 2 | 16 |
| N#Cc1ccc(CN2CCC(NC(=O)c3ccc(-c4nnc(-c5cccc6ccccc56)o4)cc3)CC2)cc1 | 98 | 14 | 37 |
| COc1ccc(Nc2nccc(N3CCC(NC(=O)Nc4cc(C)ccc4C)C3)n2)cc1 (stereo not given) | 91 | 37 | 10 |
| COc1ccc2nccc(NC(=O)N3CCC(NCCOc4cc(F)cc(F)c4)CC3)c2n1.O=C(O)C(=O)O | 86 | 38 | 14 |
| O=C(/C=C/c1cc([N+](=O)[O-])ccc1Cl)N1CCC(CCN2CCC(c3c[nH]c4ccccc34)CC2)CC1 | 92 | 26 | 25 |
| CC(O)C1CCCCN1C(=O)c1cccc(-c2cccc(-c3nc4cc(C(F)(F)F)ccc4[nH]3)c2)c1 (stereo not given) | 100 | 100 | 32 |
| CCC1CN2CCc3cc(OC)c(OC)cc3C2CC1CC1NCCc2cc(OC)c(OC)cc21.Cl (stereo not given) | 100 | 98 | 42 |
| COc1ccc(C[C@H](N)C(=O)N[C@H]2[C@@H](O)[C@H](n3cnc4c(N(C)C)ncnc43)O[C@@H]2CO)cc1 [PUROMYCIN] | 100 | 100 | 99 |
| Cl.O=c1cc(NCCNCc2cccc(-c3ccccc3)c2)[nH]c2ccccc12 | 93 | 68 | 0 |
| Oc1ccc(Nc2ccnc3cc(Cl)ccc23)cc1 | 100 | 97 | 0 |
| COc1ccc(Cc2cccc(C(C(=O)NCc3cc(Cl)cc(Cl)c3)N3CCN(C)CC3)c2)cc1.O=C(O)C(F)(F)F (stereo not given) | 100 | 24 | 8 |
| NC(=O)c1ccc(NC(=O)CN(Cc2ccc(Cl)cc2)S(=O)(=O)c2ccccc2)cc1 | 90 | 75 | 2 |
| Cl.c1ccc2c(NCCCCCCCNc3ccnc4ccccc34)ccnc2c1 | 100 | 94 | 91 |
| COc1ccc(NC(=O)/C=C/c2cc(Br)ccc2F)cc1OCCN(C(C)C)C(C)C.O=C(O)C(F)(F)F | 100 | 14 | 22 |
| Cc1nnc2c(N(C(=O)NCCc3ccccc3)C(=O)NCCc3ccccc3)cc3cc(Cl)ccc3n12 | 91 | 34 | 0 |
| COc1ccc(NC(=O)Nc2ccc(-c3ccncc3)c(C(F)(F)F)c2)cc1N1CCN(C)CC1 | 100 | 62 | 5 |
| COc1ccc(CNC2CCN(C)CC2)cc1-c1ccc(S(=O)(=O)NCC2CCCO2)s1.O=C(O)C(F)(F)F (stereo not given) | 95 | 18 | 18 |

| SMILES | Inhibition (Plasmodium falciparum [1]) [%] | Inhibition (Plasmodium falciparum [2]) [%] | Inhibition (HepG2) [%] |
| --- | --- | --- | --- |
| COc1cc(C=CC(=O)N2CCN(Cc3cccc(C)c3)CC2)ccc1OCc1c(C)noc1C | 86 | 95 | 8 |
| O=C(/C=C/c1ccc(Cl)c(Cl)c1)NCCCCCN1CCC(NC(=O)Nc2ccc([N+](=O)[O-])cc2)CC1 | 100 | 2 | 20 |
| CCCCNC(=N)c1ccc(OCCCCCOc2ccc(C(=N)NCCCC)cc2)cc1.Cl | 99 | 99 | 19 |
| CC(C)(C)c1ccc(C(=O)Nc2ccc(NC(=O)c3ccc([N+](=O)[O-])o3)cc2)cc1 | 81 | 4 | 0 |
| O=C(Nc1cccc(Cl)c1Cl)NC1CCN(Cc2cccc(O)c2)CC1.O=C(O)C(F)(F)F | 98 | 1 | 1 |
| Cl.N=c1n(CCN2CCCCC2)c2ccccc2n1CC(O)c1cccc(Br)c1 (stereo not given) | 86 | 33 | 25 |
| Cc1cc(-c2ccc3c(c2)CCN(CCC2CCC(NC(=O)/C=C/c4cccc(F)c4)CC2)CC3)on1.Cl (stereo not given) | 95 | 19 | 23 |
| CC(CN(C)C)C(=O)Nc1cccc(-c2cccc(-c3nc4ccccc4[nH]3)c2)c1 (stereo not given) | 94 | 25 | 42 |
| CC(=O)O.COc1ccc(CNc2ccc3nc(N)nc(N)c3c2)cc1 | 99 | 84 | 39 |
| O=C1OC2(CCN(C(=O)c3ccc(-n4cnnn4)cc3)CC2)CN1Cc1ccc(Cl)c(Cl)c1 | 97 | 70 | 11 |
| Cc1cccc(CN2CCCN(Cc3ccc(C(=O)Nc4ccc(C)c(F)c4)cc3)CC2)c1.O=C(O)C(F)(F)F | 85 | 3 | 47 |
| COc1cc(-c2nc3ccc(N4CCN(C)CC4)cc3[nH]2)cc(OC)c1OC | 87 | 15 | 6 |
| Cc1nn(CC(C)C)c2sc(C(=O)Nc3nc(-c4ccccn4)cs3)cc12 | 96 | 67 | 29 |
| COc1ccc(NC(=O)N2CCCN(CCCCCNC(=O)/C=C/c3ccc(Cl)cc3)CC2)cc1Cl | 97 | 1 | 15 |
| FC(F)(F)c1ccc2[nH]c(-c3cccc(-c4cccc(CN5CCN(c6ccncc6)CC5)c4)c3)nc2c1.O=C(O)C(F)(F)F | 100 | 99 | 93 |
| O=C(NC1CCN(c2ccnc3ccccc23)C1)c1cccc(C(F)(F)F)c1.O=C(O)C(F)(F)F (stereo not given) | 94 | 86 | 28 |
| CO/C(=C\C=C\c1cc2cc(Cl)c(Cl)cc2[nH]1)C(=O)NC1CC2CCCC(C1)N2C (stereo not given) | 93 | 51 | 42 |
| c1ccc(CNc2nc(NCCc3c[nH]cn3)nc(N3CCCC4CCCCC43)n2)cc1 (stereo not given) | 98 | 100 | 0 |
| Br.COc1ccc(OCCCCON2C(=N)N=C(N)NC2(C)C)cc1 | 92 | 95 | 54 |
| Cl.Cl.N=C(N)c1cccc(-c2cc(-c3cccc(C(=N)N)c3)on2)c1 | 96 | 78 | 8 |

Source: ChEMBL document CHEMBL1157539, “Thousands of chemical starting points for antimalarial lead identification” (Nature, 2010)
